Bioassay records: PubChem BioAssay, Pan Lab, Icahn School of Medicine at Mount Sinai
This is one part of a sample in which hits are shown more often than they occur.
ROC1-CUL1 inh: inhibitors of human ROC1-CUL1 ubiquitin ligase activity | inhibition, % at 10 µM | 0.6% of 140,000 active | AID 1347404, 2020 | in vitro K48 di-Ub FRET, acceptor:donor ratio, 45 min | E3 ubiquitin-protein ligase RBX1 (Homo sapiens) + Cullin-1 (Homo sapiens), P62877+Q13616; in the data active = inhibition above about 25%
Target sequence (P62877 whole entry, looked up): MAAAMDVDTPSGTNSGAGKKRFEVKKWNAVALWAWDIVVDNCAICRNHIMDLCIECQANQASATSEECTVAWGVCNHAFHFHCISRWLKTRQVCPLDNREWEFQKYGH
Target sequence (Q13616 whole entry, looked up): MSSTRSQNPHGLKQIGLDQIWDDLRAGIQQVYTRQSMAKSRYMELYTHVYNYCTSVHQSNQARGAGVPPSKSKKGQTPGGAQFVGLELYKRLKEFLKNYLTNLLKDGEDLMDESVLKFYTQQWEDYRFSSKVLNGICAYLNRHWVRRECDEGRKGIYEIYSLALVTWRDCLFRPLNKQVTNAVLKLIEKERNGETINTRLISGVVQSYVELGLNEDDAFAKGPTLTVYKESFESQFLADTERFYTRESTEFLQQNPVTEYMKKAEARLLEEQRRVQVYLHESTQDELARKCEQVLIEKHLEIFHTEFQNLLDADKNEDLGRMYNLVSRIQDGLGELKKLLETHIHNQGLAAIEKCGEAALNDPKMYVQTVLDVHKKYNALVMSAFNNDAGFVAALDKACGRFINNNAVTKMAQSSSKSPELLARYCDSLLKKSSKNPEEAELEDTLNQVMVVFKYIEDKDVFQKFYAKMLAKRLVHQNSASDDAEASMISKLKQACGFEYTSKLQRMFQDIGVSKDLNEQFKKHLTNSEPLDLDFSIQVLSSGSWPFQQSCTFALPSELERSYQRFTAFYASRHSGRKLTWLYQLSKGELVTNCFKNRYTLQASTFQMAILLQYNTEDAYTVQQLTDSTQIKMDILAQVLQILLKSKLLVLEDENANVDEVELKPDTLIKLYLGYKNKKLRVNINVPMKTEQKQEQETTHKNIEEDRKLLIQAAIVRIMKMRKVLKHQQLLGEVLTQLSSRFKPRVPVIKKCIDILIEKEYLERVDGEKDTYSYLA
Of the large screens only hits and unclear results are named; the others gave an inactive call.

O=C1NN(c2ccc(Cl)cc2)C(=O)/C1=C/c1ccc(Cl)cc1	ROC1-CUL1 inh 46
c1ccc2nc3c(nc2c1)c1ccccc1n3CN1CCCCC1	none
Cc1ccc(-c2c(C#N)c(N)nc(SCC(=O)Nc3ccc(S(=O)(=O)Nc4ncccn4)cc3)c2C#N)cc1	none
CCOc1ccc(NC(=S)Nc2ccc3nsnc3c2)cc1	ROC1-CUL1 inh 51
CCn1ncc(/C=C/C(=O)c2ccccc2)c1C	none
Cc1oc(-c2ccccc2NS(C)(=O)=O)nc1CN(C)Cc1ccc(OC(F)(F)F)cc1	none
Nc1c(Cl)cc2nn(-c3ccccc3)nc2c1Br	ROC1-CUL1 inh 31
COc1ccc(C)cc1NS(=O)(=O)Cc1cccc(C)c1	none
CC(=O)NS(=O)(=O)c1ccc(Br)cc1	none
CC(=O)N1/C(=C/c2ccc(O)cc2)C(=O)c2ccccc21	ROC1-CUL1 inh 60
N#CC1(C#N)[C@H](c2ccc(F)cc2)[C@@H](C(=O)c2ccc(F)cc2)N2c3ccccc3C=C[C@@H]21	none
O=C(/C=C/c1ccccc1)C1C(=O)C(=O)N(c2ccccn2)C1c1ccccc1 (centres undefined)	none
Cc1cc(C(C)(C)C)n2nc(-c3ccccc3)cc2n1	none
CCCOc1ccccc1/C=C1/C(=O)NN(c2ccc(I)cc2)C1=O	none
O=C(CSc1ccc(Cl)cc1)Nc1ccc(N2CCN(C(=O)c3cccs3)CC2)cc1	none
COc1ccccc1-n1c(O)c(C=C2C=Nc3ccccc32)c(=O)[nH]c1=S	none
Cn1nccc1C(=O)n1cnc2ccccc21	none
Cc1ccc(C)n1-c1ccc(C(N)=O)cc1	none
CN(C)c1ccc(C2C(C(=O)c3ccccc3)C(=O)C(=O)N2c2ccc(Cl)cc2)cc1 (centres undefined)	none
COC(=O)c1ccc(C(=O)OC)c(NC(=O)c2ccc(Br)cc2)c1	none
O=[N+]([O-])c1ccc2[nH]c(O)c(N=Nc3ccccc3[N+](=O)[O-])c2c1	none
COC(C(=O)N1CCC(C(Cc2ccccc2)N(C)C(=O)c2ccccn2)CC1)c1ccccc1 (centres undefined)	none
CCN(CC)Cc1nc2ccccc2c(=O)[nH]1	none
Cc1nnc(-c2cccc(NC(=O)C3CCN(C(=O)Cn4cccn4)CC3)c2)s1	none
CC1=NN(c2ccc(C(=O)O)cc2)C(=O)/C1=C/c1cc(Br)ccc1OCc1ccccc1	none
O=C1C(=Nc2ccc(F)cc2)C(N2CCCCC2)C(=O)c2ccccc21 (centres undefined)	ROC1-CUL1 inh 50
CCCNC(=O)c1nnn(-c2cccc(Cl)c2C)c1C	none
COc1cccc(CCC2CCCN(Cc3cnn(C)c3C)C2)c1 (centres undefined)	none
CCN(CC)c1ccc(/C=C2\C(=O)N(c3nnc(C)c(=O)[nH]3)N=C2C)cc1	ROC1-CUL1 inh 57
Cc1[nH][nH]c(=O)c1C(c1ccccc1I)c1c(C)[nH][nH]c1=O	none
COc1cc(Br)c(Br)c(/C=C2\SC(c3ccc(C)cc3)=NC2=O)c1O	ROC1-CUL1 inh 93
COc1cccc([C@@H]2Nc3ccc(C(=O)O)cc3[C@@H]3C=CC[C@@H]32)c1OC	none
CCc1ccc(N2C(=O)/C(=C/c3cccn3-c3ccccc3)C(=O)NC2=S)cc1	none
O=C1C=CC(Br)=CC(C(=O)/C=C/c2ccc(Cl)cc2)C1=O (centres undefined)	none
O=C1CCC(=O)N1c1cccc(Cl)c1	none
Cc1cc(C(=O)Nc2ccc(Cl)cc2Cl)c(C)o1	none
CCN=C1CC=CC=C(C(=O)/C=C/c2ccc(Br)cc2)C1=O	ROC1-CUL1 inh 85.7
Cc1ccc(COc2ccccc2/C=C2\C(=O)NN(c3ccccc3)C2=O)cc1	none
O=C(O)c1ccc(-c2ccccn2)cc1	none
CCN(CC)CC(O)COc1cc(CN2CCC(OC)CC2)ccc1OC (centres undefined)	none
Cc1c(/C=C2/C(=O)NC(=S)N(c3cccc(Cl)c3Cl)C2=O)c2ccccc2n1C	none
Cc1ccc2nc(SCc3ccccc3)nc(C)c2c1	none
O=C(O)Cc1ccccc1Sc1ccc(Cl)cc1	none
COc1cc(C=C2C(=O)N(c3ccccc3)C(=S)N(c3ccccc3)C2=O)ccc1OCc1ccccc1Cl	none
CC1=NOC(=O)/C1=C/c1cccn1C	none
Cc1ccc(C(=O)O)cc1-n1c(C)ccc1-c1ccccc1	none
O=C(CCCN1CCN(c2ncccn2)CC1)NC1c2ccccc2CSc2ccccc21 (centres undefined)	none
COC(=O)c1ccc(C2C(C(=O)c3ccc(C)cc3)C(=O)C(=O)N2c2ccc(Cl)cc2)cc1 (centres undefined)	none
COc1ccc(CC(=O)NCC2CCCN(C(=O)CSc3ccccn3)C2)cc1 (centres undefined)	none
CC(C)(O)C#Cc1ccc(C(=O)N2CCCC2c2ccc(C(N)=O)s2)o1 (centres undefined)	none
